# Unmarked numbers belong to inactive results. Active and inactive are the calls of the source. Unless noted, calls come from the whole dose curve.
# Target: KiSS-1 receptor (Homo sapiens) (UniProt Q969F8)
# Assay: Human kisspeptin (KISS1R) small molecule agonists, calcium flux assay in KISS1R-HEK293 cells (AID 1920064; active = well fitted activation curve with a large enough effect in the repeat runs)
# Conditions: KISS1R-HEK293, calcium flux fluorescence, agonist; series mostly up to 76.8 µM
# Outline: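 Agonist mode: intracellular calcium rise tracked at 1 s intervals over 3 min (480/540 nm) immediately after compound addition to dye-loaded KISS1R-HEK293 stable cells. Each compound tested at 15 concentrations in triplicate.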
# % is set by controls: 0 for no effect and ±100 for the full control effect.
# Sequence of KiSS-1 receptor (Homo sapiens) (Q969F8 whole entry, looked up): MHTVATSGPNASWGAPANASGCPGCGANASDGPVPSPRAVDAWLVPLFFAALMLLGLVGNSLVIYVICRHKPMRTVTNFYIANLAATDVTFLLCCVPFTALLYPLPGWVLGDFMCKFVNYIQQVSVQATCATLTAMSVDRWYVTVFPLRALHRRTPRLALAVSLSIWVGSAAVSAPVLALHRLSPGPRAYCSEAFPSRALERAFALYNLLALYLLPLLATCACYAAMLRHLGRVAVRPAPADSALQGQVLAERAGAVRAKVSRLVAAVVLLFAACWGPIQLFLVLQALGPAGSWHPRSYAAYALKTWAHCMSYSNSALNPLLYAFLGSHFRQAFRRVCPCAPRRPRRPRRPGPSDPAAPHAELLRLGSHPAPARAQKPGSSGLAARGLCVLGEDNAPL
Compound,outcome,activation
CC(C)NCCCC1(C(N)=O)c2ccccc2-c2ccccc21,inactive,–
CC(C(=O)O)c1cccc(Oc2ccccc2)c1 (stereo not given),inactive,–
CC(C)=CCC[C@@](C)(O)[C@H]1CC=C(C)CC1,inactive,–
O=C(O)C[C@H](O)C[C@H](O)/C=C/c1c(C2CC2)nc2ccccc2c1-c1ccc(F)cc1,–,-0.214% [at 15.8 µM]
O=P(O)(O)OCC(O)CO (stereo not given),inactive,–
COC(=O)[C@H]1[C@H]2C[C@@H]3c4[nH]c5cc(OC)ccc5c4CCN3C[C@H]2C[C@@H](OC(=O)COc2ccc(OC)cc2)[C@@H]1OC,inactive,–
Cc1ccc2c(Cl)cc(Cl)c(O)c2n1,inactive,–
CCC(=O)OC(=O)CC,inactive,–
O=C1c2ccccc2C(=O)N1CO,inactive,–
C[N+]12CCC(CC1)C(OC(=O)C(O)(c1ccccc1)c1ccccc1)C2 (stereo not given),inactive,–
Cc1cccc([N+](=O)[O-])c1C(=O)O,inactive,–
Nc1nc2c(ncn2COCCO)c(=O)[nH]1,inactive,–
C[N+]1(CC2COC(c3ccccc3)(c3ccccc3)O2)CCCCC1 (stereo not given),–,-1.44% [at 15.8 µM]
Cc1ncc(CO)c(C=O)c1O,inactive,–
CC(C)c1ccc(C#N)cc1,inactive,–
CN(C)CCN1CCOCC1,inactive,–
CCOC(=O)[C@H](C)O,inactive,–
CO[C@@]1(NC(=O)CSCC#N)C(=O)N2C(C(=O)O)=C(CSc3nnnn3C)CS[C@@H]21,inactive,–
O=C(Nc1ccccc1)Nc1ccccc1,inactive,–
O=C(O)c1ccc[n+]([O-])c1,inactive,–

Compound,outcome,activation
NC(Cc1ccc(Cl)cc1)C(=O)O (stereo not given),–,-1.07% [at 0.29 µM]
CCCCCCCCCCc1ccccc1,inactive,–
Cc1ccccc1N1C(=O)c2cc(S(N)(=O)=O)c(Cl)cc2NC1C (stereo not given),inactive,–
NC1CCN(c2nc3c(cc2F)c(=O)c(C(=O)O)cn3-c2ccc(F)cc2F)C1 (stereo not given),inactive,–
CCOc1cc([N+](=O)[O-])c(OCC)cc1N1CCOCC1,inactive,–
CO[C@@H]1[C@H](OC(=O)/C=C/C=C/C=C/C=C/C(=O)O)CC[C@]2(CO2)[C@H]1[C@@]1(C)O[C@@H]1CC=C(C)C,inactive,–
CN1C(=O)OC(C)(C)C1=O,inactive,–
FC(F)(F)c1ccc(Cl)cc1Cl,inactive,–
O=C(CCC1CCN(Cc2ccccc2)CC1)c1ccc2c(c1)NCCCC2,inactive,–
Cn1c(=O)[nH]c2ncn(C)c2c1=O,inactive,–
Nc1nc(Cl)nc2c1ncn2[C@@H]1O[C@H](CO)[C@@H](O)[C@@H]1F,inactive,–
CC(C)(C)C1=CC(=O)C(C(C)(C)C)=CC1=O,inactive,–
Cc1c(C(=O)NCCO)[n+](=O)c2ccccc2n1[O-],inactive,–
C=CC(C)(CCC=C(C)C)OC(=O)C(C)C (stereo not given),inactive,–
CN1Cc2cc(C(=O)N3CCC(C4CCNCC4)CC3)ccc2N[C@@H](CC(=O)O)C1=O,inactive,–
[O-][n+]1cccc(CO)c1,inactive,–
Cc1cc(C(=O)O)ccc1[N+](=O)[O-],inactive,–
CC(C)=CCC/C(C)=C/C=N/O,inactive,–
CC(=O)c1c(C)cc(C(C)(C)C)cc1C,inactive,–
O=S1(=O)c2cccc3cccc(c23)N1CCCN1CCN(c2ccc(F)cc2)CC1,inactive,–

# Tested on: not listed separately
# Assay: G protein-coupled receptor (GPCR) small molecule agonists, calcium flux assay: HEK293 wild type cell line counter screen (AID 1920065)
# Conditions: HEK293 WT calcium flux, fluorescence, agonist mode; series mostly up to 57.6 µM
# Outline: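 Calcium flux counter screen: compound added in agonist mode at 15 concentrations in triplicate to dye-loaded parental HEK293 cells. Fluorescence (480/540) read kinetically for 3 min; ATP served as positive control.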
Compound,outcome,activation
CC(C)NCCCC1(C(N)=O)c2ccccc2-c2ccccc21,inactive,–
CC(C(=O)O)c1cccc(Oc2ccccc2)c1 (stereo not given),inactive,–
CC(C)=CCC[C@@](C)(O)[C@H]1CC=C(C)CC1,inactive,–
O=C(O)C[C@H](O)C[C@H](O)/C=C/c1c(C2CC2)nc2ccccc2c1-c1ccc(F)cc1,–,-0.173% [at 11.8 µM]
O=P(O)(O)OCC(O)CO (stereo not given),inactive,–
COC(=O)[C@H]1[C@H]2C[C@@H]3c4[nH]c5cc(OC)ccc5c4CCN3C[C@H]2C[C@@H](OC(=O)COc2ccc(OC)cc2)[C@@H]1OC,inactive,–
Cc1ccc2c(Cl)cc(Cl)c(O)c2n1,inactive,–
CCC(=O)OC(=O)CC,inactive,–
O=C1c2ccccc2C(=O)N1CO,inactive,–
C[N+]12CCC(CC1)C(OC(=O)C(O)(c1ccccc1)c1ccccc1)C2 (stereo not given),inactive,–
Cc1cccc([N+](=O)[O-])c1C(=O)O,inactive,–
Nc1nc2c(ncn2COCCO)c(=O)[nH]1,inactive,–
C[N+]1(CC2COC(c3ccccc3)(c3ccccc3)O2)CCCCC1 (stereo not given),–,0.724% [at 11.8 µM]
Cc1ncc(CO)c(C=O)c1O,inactive,–
CC(C)c1ccc(C#N)cc1,inactive,–
CN(C)CCN1CCOCC1,inactive,–
CCOC(=O)[C@H](C)O,inactive,–
CO[C@@]1(NC(=O)CSCC#N)C(=O)N2C(C(=O)O)=C(CSc3nnnn3C)CS[C@@H]21,inactive,–
O=C(Nc1ccccc1)Nc1ccccc1,inactive,–
O=C(O)c1ccc[n+]([O-])c1,inactive,–

Compound,outcome,activation
NC(Cc1ccc(Cl)cc1)C(=O)O (stereo not given),–,1.18% [at 0.217 µM]
CCCCCCCCCCc1ccccc1,inactive,–
Cc1ccccc1N1C(=O)c2cc(S(N)(=O)=O)c(Cl)cc2NC1C (stereo not given),inactive,–
NC1CCN(c2nc3c(cc2F)c(=O)c(C(=O)O)cn3-c2ccc(F)cc2F)C1 (stereo not given),inactive,–
CCOc1cc([N+](=O)[O-])c(OCC)cc1N1CCOCC1,inactive,–
CO[C@@H]1[C@H](OC(=O)/C=C/C=C/C=C/C=C/C(=O)O)CC[C@]2(CO2)[C@H]1[C@@]1(C)O[C@@H]1CC=C(C)C,inactive,–
CN1C(=O)OC(C)(C)C1=O,inactive,–
FC(F)(F)c1ccc(Cl)cc1Cl,inactive,–
O=C(CCC1CCN(Cc2ccccc2)CC1)c1ccc2c(c1)NCCCC2,inactive,–
Cn1c(=O)[nH]c2ncn(C)c2c1=O,inactive,–
Nc1nc(Cl)nc2c1ncn2[C@@H]1O[C@H](CO)[C@@H](O)[C@@H]1F,inactive,–
CC(C)(C)C1=CC(=O)C(C(C)(C)C)=CC1=O,inactive,–
Cc1c(C(=O)NCCO)[n+](=O)c2ccccc2n1[O-],inactive,–
C=CC(C)(CCC=C(C)C)OC(=O)C(C)C (stereo not given),inactive,–
CN1Cc2cc(C(=O)N3CCC(C4CCNCC4)CC3)ccc2N[C@@H](CC(=O)O)C1=O,inactive,–
[O-][n+]1cccc(CO)c1,inactive,–
Cc1cc(C(=O)O)ccc1[N+](=O)[O-],inactive,–
CC(C)=CCC/C(C)=C/C=N/O,inactive,–
CC(=O)c1c(C)cc(C(C)(C)C)cc1C,inactive,–
O=S1(=O)c2cccc3cccc(c23)N1CCCN1CCN(c2ccc(F)cc2)CC1,inactive,–
